An excerpt weighted towards active compounds, which were near 1.5% of everything screened.
Tb PGK inh – blocks T. brucei phosphoglycerate kinase; P07378; PGK/GAPDH coupled, Kinase-Glo luminescence, 60 min; Potency, µM (top dose mostly 57.5 µM), for the others: at the highest dose activity change, negative = inhibition, most hits filed as inhibitors; 380,000 compounds, 0.043% hits; AID 602233; further: potency means the concentration at half of the fitted maximal effect; nearly all actives have a fitted effect of over 60% in size
Target sequence (P07378 whole entry, looked up): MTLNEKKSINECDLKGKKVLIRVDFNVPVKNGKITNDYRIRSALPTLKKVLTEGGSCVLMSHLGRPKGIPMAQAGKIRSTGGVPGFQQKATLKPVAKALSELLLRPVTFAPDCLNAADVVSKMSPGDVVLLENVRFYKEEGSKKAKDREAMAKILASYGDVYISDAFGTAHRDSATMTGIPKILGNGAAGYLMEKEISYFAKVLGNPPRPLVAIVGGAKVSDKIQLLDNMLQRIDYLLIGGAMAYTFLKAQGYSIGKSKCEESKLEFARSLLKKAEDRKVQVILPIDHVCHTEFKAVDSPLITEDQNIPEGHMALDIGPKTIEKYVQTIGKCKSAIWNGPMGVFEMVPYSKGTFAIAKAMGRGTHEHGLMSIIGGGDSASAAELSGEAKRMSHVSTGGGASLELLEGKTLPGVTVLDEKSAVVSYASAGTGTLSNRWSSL
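Recombinant glycosomal PGK reaction used 1,3-bisphosphoglycerate generated in-well by GAPDH (100nM final) in 100mM TEA pH 7.6, 5mM MgCl2, 0.01% Tween-20. After 60 minutes at room temperature, ATP was read by Kinase-Glo Plus luminescence end-point.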
FEN1 inhibitor – human FEN1 inhibition; P39748; Recombinant FEN1 flap cleavage, fluorescence, 15 min; Potency, µM (series often up to 114 µM), inactives show at the top dose activity change, negative = inhibition, hits mostly inhibitors; 390,000 compounds, 0.35% hits; further: potency means the concentration at half of the fitted maximal effect; nearly all actives have a fitted effect of over 65% in size
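Potency values derive from four-parameter Hill fits of normalized qHTS data. The reaction used 10 nM FEN1 preincubated 15 min at room temperature with compound, then 50 nM DNA substrate, read at 0 and 15 min.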
TDP1 inh – inhibitors of human tyrosyl-DNA phosphodiesterase TDP1; AID 485290; Potency, µM (top dose mostly 130 µM), for the others: at the top dose activity change, negative = inhibition, hits mostly inhibitors; recombinant TDP1, AlphaScreen DNA substrate cleavage; 350,000 compounds, 0.28% hits; Q9NUW8; further: potency means the concentration at half of the fitted maximal effect; nearly all actives have a fitted effect of over 40% in size
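Steps: enzyme plus compound, 15 min RT; add biotin/phosphotyrosine-FITC oligonucleotide (15 nM final), react 5 min; add donor/acceptor beads (10 ug/ml final), 10 min; read AlphaScreen. Tdp1 at 1 nM final.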
Tb PFK inh – inhibitors of T. brucei phosphofructokinase; O15648; T. brucei PFK, ADP-Glo luminescence; Potency, µM (series often up to 57.5 µM), without a hit: at the top dose activity, negative = inhibition, most hits filed as inhibitors; 330,000 compounds, 0.17% hits;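 further: potency means the concentration at half of the fitted maximal effect; 0% = uninhibited 1x PFK enzyme wells and -100% = no-enzyme wells; nearly all actives have a fitted effect of over 60% in size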
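PFK 1.25 nM, F6P 0.5 mM, ATP 0.1 mM, 0.1 M TEA pH 8.0, 5 mM MgCl2, 0.01% Tween20, 0.1% BSA; 45 min RT. ADP-Glo readout. qHTS titration up to 57 uM; curves fitted, compounds curve-classed.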
PI5P4Ka inh – PI5P4K alpha (human) kinase inhibition | P48426 | PI5P4Kalpha enzyme, ADP-Glo luminescence, 60 min; hits give low values | max response, % | 330,000 compounds, 1.2% hits | AID 652105; active means max response of -50% or lower; inconclusive means between -30% and -50%; inactive means -30% or higher; further: value at the top dose of about 77 µM
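PI5P4Kalpha ADP-Glo assay; 5 microM ATP final; 60 min RT reaction; HEPES pH 7.4/EGTA/CHAPS, 5% DMSO; controls lacking substrate or enzyme; luminescent end-point.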
WRN helicase inh – WRN helicase (human) inhibition. Potency, µM (titrated, usually from 114 µM), for inactives: top-dose activity change, negative = inhibition, actives largely listed as inhibitors. 360,000 compounds, 0.46% hits. WRN helicase unwinding, fluorescent forked duplex, kinetic. Q14191; further: potency means the concentration at half of the fitted maximal effect; nearly all actives have a fitted effect of over 55% in size
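Screening of the MLSMR collection measured strand separation of a quenched forked DNA duplex (100 nM) by 20 nM WRN with 2 mM ATP, all final. Compounds were preincubated with enzyme 15 min at room temperature.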
The depositor's hits bear a star; i = inactive; ? = inconclusive; nt = not tested or not shown; [ ] = another dose, or the depositor's remark. Unless noted, the call rests on the fitted dose curve; in most records, active means well fitted curve in the direction sought with a large enough effect; inconclusive means small, poorly fitted or top-dose-only effect, or another doubt; inactive means no such curve, though single readings can be large; an effect the other way counts as inactive or inconclusive. Unless noted, on the % scale 0 is the no-effect control and ±100 the full control effect.

SMILES | Tb PGK inh | FEN1 inhibitor | TDP1 inh | Tb PFK inh | PI5P4Ka inh | WRN helicase inh
CCOC(=O)c1ccc(OCCOc2cccc(C)c2)cc1 | -2.1% | 6.7% | 50.1µM* | -0.4% | 14.6 | 4.5%
Cc1ccc(C)c2c1c1ccccc1n2C | 0.4% | 6.9% | 3.5% | -1.8% | 26.5 | 3.8%
Cc1ccc(NC(=O)CN2C(=O)S/C(=C/c3ccc(O)c([N+](=O)[O-])c3)C2=O)cc1C | ? | ? | 79.4µM* | ? | -57.6* | 79.4µM*
Cn1nnc2c(NCc3ccco3)ncnc21 | nt | -4.7% | nt | nt | nt | nt
Cc1nnc(N/N=C\c2ccc(-c3cccc(C(=O)O)c3)o2)n1N | -9.6% | -13.1% | 50.1µM* | ? | ? | -28.1%
COC(=O)c1ccc(NC(=O)c2nc(SCc3ccccc3F)ncc2Cl)cc1 | nt | 10.0% | nt | nt | nt | nt
COc1ccccc1C(=O)Nc1nnc(-c2ccco2)s1 | -1.7% | 2.1% | 50.1µM* | 4.8% | nt | -21.0%
CCOC(=O)C1=C(C)N(Cc2ccccc2)C(=O)NC1c1ccccc1OS(=O)(=O)c1ccccc1[N+](=O)[O-] (centres undefined) | 1.3% | -19.7% | nt | nt | -0.9 | 0.4%
Cc1ccc2nc(/C(C#N)=C/c3ccc(O)c(O)c3)[nH]c2c1 | -12.1% | ? | 7.8% | 0.1% | -69.4* | 44.7µM*
Cc1cc(SCC(=O)N/N=C/c2ccc(O)cc2O)nc2ccccc12 | i | -21.0% | nt | 0.5% | -13.1 | -8.9%
O=c1cc(-c2ccccc2Cl)oc2c(NS(=O)(=O)c3cccc4nsnc34)ccc(O)c12 | 2.0% | -10.3% | nt | 2.0% | -0.1 | -1.2%
Oc1cccc2c(CC(O)c3c[nH]c4ccccc34)ccnc12 (centres undefined) | nt | -7.7% | nt | nt | nt | nt
Cc1ccc(S(=O)(=O)SCCCSS(=O)(=O)c2ccc(C)cc2)cc1 | -8.6% | 3.8% | nt | nt | -72.8* | 50.1µM*
CC(=O)c1ccc2c(c1)C1C=CCC1C(c1ccncc1)N2 (centres undefined) | -0.7% | -18.4% | 7.1% | 9.2% | -4.6 | -32.7%
O=C(CN1C(=O)S/C(=C\c2ccc(O)c([N+](=O)[O-])c2)C1=O)Nc1ccc(N2CCOCC2)cc1 | 1.5% | 14.7% | 44.7µM* | -12.0% | ? | -9.0%
COc1ccc2c(c1)C=C/C2=C\c1ccc(N(C)C)cc1 | nt | -20.3% | nt | nt | nt | nt
CCC1=NN2C(=N)/C(=C\c3cccn3-c3ccc(Br)cc3)C(=O)N=C2S1 | i | 15.8µM* | 4.9% | -3.1% | -5.1 | 1.6%
CCCCSc1n[nH]c(=S)c2nc[nH]c12 | -7.0% | 10.2% | nt | nt | -62.6* | -6.1%
CSc1nsc2nc(=O)c(/C=C3\C=Nc4ccccc43)c(N)n12 | -12.1% | ? | 2.7% | 8.2% | -56.5* | -17.7%
O=[N+]([O-])c1cccn2cc(-c3ccc(Br)cc3)nc12 | -21.1% | -4.7% | 39.8µM* | ? | -0.4 | ?
Cc1ccc(S(=O)(=O)SC/C=C/CSS(=O)(=O)c2ccc(C)cc2)cc1 | -1.2% | -10.7% | nt | nt | -85.0* | ?
Cc1ccc(/C=C/C(=O)NCC2COc3ccccc3O2)o1 (centres undefined) | -0.3% | -0.4% | -1.3% | -18.4% | -69.9* | -33.4%[57.1 µM]
CC(C)CCn1nnnc1C(c1ccccc1)N1CCN(C)CC1 (centres undefined) | 4.0% | 6.9% | 7.1% | -1.6% | -1.2 | 3.4%
CCS(=O)(=O)C1=NSC2=NC(=O)/C(=C\c3ccc(OC(=O)c4ccco4)cc3)C(=N)N21 | -12.3% | -1.0% | 6.1% | 1.1% | -86.9* | -15.9%
O=C(N/N=C\c1ccccc1O)c1ccccc1O | nt | nt | 31.6µM* | nt | nt | nt
SMILES | Tb PGK inh | FEN1 inhibitor | TDP1 inh | Tb PFK inh | PI5P4Ka inh | WRN helicase inh
COc1cc(/C=C/C(=O)O)cc(S(=O)(=O)NNC(=O)c2ccc3c(c2)OCO3)c1OC | -8.6% | -2.4% | -0.4% | 0.0% | 5.3 | 3.8%
Cc1ccc(-c2nc3ccccc3o2)cc1NC(=S)NC(=O)/C=C/c1ccco1 | 1.5% | -8.0% | 7.0% | -2.7% | ? | ?
CC[C@H](C)[C@H](NC(=O)[C@H](Cc1ccc(O)cc1)NC(=O)[C@@H](NC(=O)[C@H](CCCN=C(N)N)NC(=O)[C@@H](N)CC(=O)O)C(C)C)C(=O)N[C@@H](Cc1cnc[nH]1)C(=O)N1CCC[C@H]1C(=O)N[C@@H](Cc1ccccc1)C(=O)N[C@@H](Cc1cnc[nH]1)C(=O)N[C@@H](CC(C)C)C(=O)O | nt | nt | 8.9% | nt | nt | nt
N#CC1=C(Nc2ccccc2Cl)SC2(CCCC2)NC1=O | nt | nt | nt | nt | -51.0* | 7.9%[57.1 µM]
CCCCC(=O)OCC(=O)[C@]1(O)Cc2c(O)c3c(c(O)c2[C@H](OC2CC(NC(=O)C(F)(F)F)C(O)C(C)O2)C1)C(=O)c1c(OC)cccc1C3=O (some centres undefined) | nt | nt | 12.8% | nt | nt | nt
CCOc1cc(/C=C2/C(=N)N3C(=NC2=O)SN=C3S(C)(=O)=O)ccc1OC(=O)c1ccco1 | -6.7% | 0.5% | 1.4% | ? | ? | -5.4%
O=C(CCS(=O)(=O)c1ccc(F)cc1)Nc1nc(-c2ccncc2)cs1 | -3.9% | -8.7% | 6.1% | 21.3µM* | -2.8 | -5.4%
Ic1ccc(/C=C2\C=Cc3ccccc32)cc1 | nt | -6.1% | nt | nt | nt | nt
O=C(c1nnsc1S(=O)c1ccc(Cl)cc1)N1CCOCC1 (centres undefined) | -2.5% | -14.7% | 5.1% | -18.1% | ? | 25.1µM*
C=CCN1CCN(C(c2ccccc2)c2nnnn2CCC(C)C)CC1 (centres undefined) | -2.5% | 0.7% | 11.5% | 0.6% | -58.9* | ?
O=c1cc(CNc2cc(Cl)ccc2Cl)nc2sccn12 | -2.9% | -5.8% | 8.1% | -9.7% | -4.7 | -2.1%
CCCn1c(=O)c(C(=O)Nc2ncccc2O)c(O)c2ccccc21 | -1.9% | 7.1% | nt | -0.7% | -1.9 | -7.9%
CC(C)(C)n1ncc2c(=O)n(Cc3ccc(C#N)cc3F)cnc21 | nt | -4.3% | nt | nt | nt | nt
Cc1cc(C=O)c(C)n1-c1cc(C(=O)O)cc(C(=O)O)c1 | 10µM* | ? | -2.4% | ? | -12.8 | -25.8%
N#CC1=C(Nc2ccccc2Cl)SC(c2ccncc2)NC1=O (centres undefined) | nt | nt | nt | nt | ? | 9.6%[57.1 µM]
COc1ccc(C(=O)N(Cc2ccccc2)Cc2ccccc2)cc1COc1ccc(NC(C)=O)cc1 | nt | nt | 3.3% | nt | nt | nt
C[C@H]1C(c2cccc(Cl)c2)=NN(c2ccccc2)[C@@H]1CO | nt | nt | 39.8µM* | nt | nt | nt

Bioassay records deposited in PubChem by National Center for Advancing Translational Sciences (NCATS).
